# Assay results taken from article PMC5540273 (PLoS ONE, 2017).
# How the values were obtained:
# Settings in all cases: concentration: 1 μM, replicates: in singlicate; n = 1
# [1] = test system: RPS6KA4(Kin.Dom.1-N-terminal)
# [2] = test system: RPS6KA4(Kin.Dom.2-C-terminal)
# [3] = test system: RPS6KA5(Kin.Dom.1-N-terminal)
# [4] = test system: RPS6KA5(Kin.Dom.2-C-terminal)
# [5] = test system: T1, RSK1(Kin.Dom.1-N-terminal)
# T1 construct: gene RPS6KA1
# [6] = test system: T2, RSK1(Kin.Dom.2-C-terminal)
# T2 construct: gene RPS6KA1
# [7] = test system: T3, RSK2(Kin.Dom.1-N-terminal)
# T3 construct: gene RPS6KA3
# [8] = test system: T4, RSK2(Kin.Dom.2-C-terminal)
# T4 construct: gene RPS6KA3
# [9] = test system: T5, RSK3(Kin.Dom.1-N-terminal)
# T5 construct: gene RPS6KA2
# [10] = test system: T6, RSK3(Kin.Dom.2-C-terminal)
# T6 construct: gene RPS6KA2
# [11] = test system: T7, RSK4(Kin.Dom.1-N-terminal)
# T7 construct: gene RPS6KA6
# [12] = test system: T8, RSK4(Kin.Dom.2-C-terminal)
# T8 construct: gene RPS6KA6
# S6K1 = test system: S6K1
# SBK1 = test system: SBK1
# SGK2 = test system: SGK2
# SGK3 = test system: SGK3
# SGK = test system: SGK
# SIK2 = test system: SIK2
# SIK = test system: SIK
# SLK = test system: SLK
# 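Also: KINOMEscan kinase panel screen.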
SMILES,%Inh [1] [%],%Inh [2] [%],%Inh [3] [%],%Inh [4] [%],%Inh [5] [%],%Inh [6] [%],%Inh [7] [%],%Inh [8] [%],%Inh [9] [%],%Inh [10] [%],%Inh [11] [%],%Inh [12] [%],%Inh (S6K1) [%],%Inh (SBK1) [%],%Inh (SGK2) [%],%Inh (SGK3) [%],%Inh (SGK) [%],%Inh (SIK2) [%],%Inh (SIK) [%],%Inh (SLK) [%]
COc1cccc(C2=C(Nc3cccc(O)c3)C(=O)NC2=O)c1 [SB-390771],21,0,21,2,84,0,8,28,84,7,0,37,11,4,0,16,0,3,0,69
COC(=O)Nc1nc2ccc(Oc3ccc(NC(=O)Nc4cc(C(F)(F)F)ccc4F)cc3)cc2[nH]1.Cl [GW654607],15,0,0,0,0,13,0,35,12,0,0,16,21,17,8,5,0,0,0,85
Nc1ncc(-c2ccc3nccc(-c4ccncc4)c3c2)cc1S(=O)(=O)N1CCCCC1 [GSK1693850],0,0,9,17,0,37,0,0,17,24,8,50,7,14,0,17,0,0,0,69
Fc1cc(Cl)ccc1Nc1ccnc2cc(-c3ccc(CN4CCSCC4)o3)ccc12 [GW560106],18,0,23,0,0,25,0,48,0,6,0,87,0,0,0,0,0,81,97.2,65
CCNc1nccc(-c2c(-c3ccc(F)cc3)ncn2C2CCN(C)CC2)n1,0,0,0,8,5,50,9,15,6,10,13,64,0,0,5,0,14,8,0,13
CCn1cnc2c(NCc3ccccc3)ncnc21 [SKF-96418],13,0,11,0,0,0,30,0,0,0,9,0,17,0,2,3,2,0,0,0
Nc1ncnc2scc(-c3ccc(NC(=O)Cc4cc(F)ccc4F)cc3)c12.O=C(O)C(F)(F)F [SB-731254-M],21,15,8,0,0,14,15,0,0,6,17,18,46,27,27,23,18,11,5,28
CS(=O)(=O)c1cccc(CNc2nc(Nc3ccc4c(c3)CCC(=O)N4)ncc2C(F)(F)F)c1,26,0,0,5,44,0,80,0,59,0,85,0,16,67,0,2,27,23,0,20
CC(C)c1nc(-c2ccc(F)c(NS(=O)(=O)c3c(F)cccc3F)c2)c(-c2ccnc(Nc3ccc(N4CCOCC4)nc3)n2)s1 [GSK1804250],6,0,15,3,25,9,22,27,24,6,0,16,3,25,8,20,25,88,99.5,91.4
N#CC1(c2cccc(C(=O)Nc3cccc(Oc4ccc5nc(NC(=O)C6CC6)sc5n4)c3)c2)CC1,0,2,0,0,0,25,15,1,25,21,11,10,0,0,0,0,0,0,31,39
Cc1cc(-c2c(-c3ccc(F)cc3)ncn2CCCN2CCOCC2)nc(N)n1 [SB-222517],18,0,23,4,30,49,34,0,9,21,20,0,11,18,0,3,0,2,0,18
CNc1nccc(-c2ccc3c(N)n[nH]c3c2)n1 [GSK2206003],3,91.8,19,63,22,22,38,0,14,5,59,24,0,36,6,38,36,9,0,69
Nc1ncc(-c2cn[nH]c2)c2scc(-c3ccc4c(c3)CCN4C(=O)Cc3ccccc3)c12 [GSK2593067],37,0,24,0,22,2,0,2,31,0,0,0,8,0,0,0,0,0,59,73
c1ccc(Oc2ccc(Nc3ccnc4cc(-c5ccc(CN6CCCCC6)o5)ccc34)cc2)nc1 [GW567143],13,0,0,0,22,0,0,20,3,0,0,1,6,25,6,0,0,70,97.4,36
O=C(Nc1n[nH]c2cc(-c3cccs3)ccc12)C1CC1 [SB-731284],0,11,0,0,8,0,41,0,0,0,39,13,61,13,0,37,18,0,0,0
COc1cccc(-c2nc(-c3ccccc3)[nH]c2-c2ccncc2)c1 [SB-610250],2,0,7,41,19,7,12,26,11,0,0,63,19,9,40,0,31,0,1,6
Nc1cccc(-c2ccc3c(N)n[nH]c3c2)c1 [GSK2193613],12,8,35,0,13,1,1,6,7,8,0,25,0,8,0,34,33,0,0,2
Cc1ccc(C)c(NC(=O)Nc2ccc(C)c(-c3ccc(C(=O)Nc4ccncc4)cc3)c2)c1 [GSK1398473],37,0,4,14,0,0,37,18,27,3,0,18,3,14,0,8,0,0,3,17
COc1cc(Nc2ccnc3cc(-c4ccncc4)ccc23)cc(OC)c1OC.Cl [GW494610],8,0,22,0,0,0,5,20,1,0,19,0,17,100,5,2,19,74,91.5,49
Cc1cccc(Nc2nc(N[C@H]3CCCC[C@H]3N)ncc2C(N)=O)c1.Cl [GSK986310],32,0,22,0,46,20,53,28,23,12,12,30,16,71,4,0,0,26,53,72
CN(c1ccc(NC(=O)Nc2cccc(Cl)c2)cc1)c1ccnc(N)n1.Cl [GW830707],21,0,4,0,0,0,0,0,0,0,0,0,0,3,0,0,0,0,0,20
